Measured values as given in PubChem BioAssay (NCATS).
Where “and” joins values, the source holds several entries; their conditions need not be identical. Equal values may be shown once. Results filed as inconclusive are left out. More than one record can exist for a structure, and the calls need not agree. Calls of active or inactive are those of the source. Unless noted, the call rests on the fitted dose curve; in most records, active means well fitted curve in the direction sought with a large enough effect; inconclusive means small, poorly fitted or top-dose-only effect, or another doubt; inactive means no such curve, though single readings can be large; an effect the other way counts as inactive or inconclusive.

Columns and labels:
[1] = target: M-phase phosphoprotein 8 (Homo sapiens) (UniProt Q99549); assay: qHTS Validation Assay for Inhibitors for MPP8 Chromodomain Interactions with Methylated Histone Tails (AID 488949); further: nearly all actives have a fitted effect of over 55% in size; further: potency means the concentration at half of the fitted maximal effect
Outline: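 Disruption of the preformed MPP8–trimethyl-H3K9 peptide complex (both 50 nM, 30 min, RT) is measured after 30 min compound exposure, using AlphaScreen proximity beads; aurintricarboxylic acid titration serves as plate control.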

[2] = target: Methanococcus maripaludis chaperonin (MmCpn) (UniProt Q6LX38); assay: High-Throughput Screening for Modulators of Cytosolic Chaperonin Activity: MmCpn Primary Screen (AID 488978);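 further: 50 nM MmCpn enzyme hydrolysing 30 µM ATP at 37 °C; 0% is about no effect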
Outline: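 Measures ATPase turnover of the M. maripaludis chaperonin (50 nM final) against 30 uM ATP over 10 min at 37C, with compound added 5 min beforehand at room temperature. ADP is quantified by HTRF immunodetection.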

[3] = target: Transient receptor potential cation channel subfamily V member 1 (Homo sapiens) (UniProt Q8NER1); assay: HTS Assay for Compounds that Act as Enhancers of the Vanilloid Receptor 1 (AID 488979); further: 0% is about no effect
Transient receptor potential cation channel subfamily V member 1 (Homo sapiens), sequence (Q8NER1 whole entry, looked up): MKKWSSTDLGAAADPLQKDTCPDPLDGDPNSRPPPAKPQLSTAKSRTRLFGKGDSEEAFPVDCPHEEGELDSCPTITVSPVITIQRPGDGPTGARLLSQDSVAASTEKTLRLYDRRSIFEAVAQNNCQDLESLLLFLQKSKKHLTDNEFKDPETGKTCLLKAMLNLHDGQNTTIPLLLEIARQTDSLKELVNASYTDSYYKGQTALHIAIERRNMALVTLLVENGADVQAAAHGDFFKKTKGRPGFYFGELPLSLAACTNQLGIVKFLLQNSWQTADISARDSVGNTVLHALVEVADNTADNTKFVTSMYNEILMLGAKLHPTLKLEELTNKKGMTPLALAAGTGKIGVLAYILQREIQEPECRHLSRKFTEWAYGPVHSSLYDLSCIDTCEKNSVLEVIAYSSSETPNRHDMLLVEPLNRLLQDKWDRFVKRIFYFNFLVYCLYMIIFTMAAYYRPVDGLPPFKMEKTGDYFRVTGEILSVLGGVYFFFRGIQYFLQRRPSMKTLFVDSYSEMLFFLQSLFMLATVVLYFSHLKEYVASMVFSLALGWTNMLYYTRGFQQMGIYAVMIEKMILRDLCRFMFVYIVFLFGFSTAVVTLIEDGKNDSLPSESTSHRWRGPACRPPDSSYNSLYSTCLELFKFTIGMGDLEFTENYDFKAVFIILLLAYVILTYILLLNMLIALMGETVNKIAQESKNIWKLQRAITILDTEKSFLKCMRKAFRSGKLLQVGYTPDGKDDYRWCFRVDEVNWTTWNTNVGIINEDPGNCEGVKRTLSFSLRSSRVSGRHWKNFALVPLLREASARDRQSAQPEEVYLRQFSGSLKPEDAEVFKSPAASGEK
Outline: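 TRPV1-expressing cells loaded with Fluo-8 calcium dye; compounds added and calcium influx read kinetically for 3 min (agonist phase), then capsaicin at EC20 added and read 2 min more for enhancement. Fluorescence ex 480/em 520 nm.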

[4] = target: Thyrotropin receptor (Homo sapiens) (UniProt P16473); assay: qHTS Assay for Antagonists of the Thyroid Stimulating Hormone Receptor (AID 488980); further: series mostly up to about 58 µM; 0% is about no effect
Thyrotropin receptor (Homo sapiens), sequence (P16473 whole entry, looked up): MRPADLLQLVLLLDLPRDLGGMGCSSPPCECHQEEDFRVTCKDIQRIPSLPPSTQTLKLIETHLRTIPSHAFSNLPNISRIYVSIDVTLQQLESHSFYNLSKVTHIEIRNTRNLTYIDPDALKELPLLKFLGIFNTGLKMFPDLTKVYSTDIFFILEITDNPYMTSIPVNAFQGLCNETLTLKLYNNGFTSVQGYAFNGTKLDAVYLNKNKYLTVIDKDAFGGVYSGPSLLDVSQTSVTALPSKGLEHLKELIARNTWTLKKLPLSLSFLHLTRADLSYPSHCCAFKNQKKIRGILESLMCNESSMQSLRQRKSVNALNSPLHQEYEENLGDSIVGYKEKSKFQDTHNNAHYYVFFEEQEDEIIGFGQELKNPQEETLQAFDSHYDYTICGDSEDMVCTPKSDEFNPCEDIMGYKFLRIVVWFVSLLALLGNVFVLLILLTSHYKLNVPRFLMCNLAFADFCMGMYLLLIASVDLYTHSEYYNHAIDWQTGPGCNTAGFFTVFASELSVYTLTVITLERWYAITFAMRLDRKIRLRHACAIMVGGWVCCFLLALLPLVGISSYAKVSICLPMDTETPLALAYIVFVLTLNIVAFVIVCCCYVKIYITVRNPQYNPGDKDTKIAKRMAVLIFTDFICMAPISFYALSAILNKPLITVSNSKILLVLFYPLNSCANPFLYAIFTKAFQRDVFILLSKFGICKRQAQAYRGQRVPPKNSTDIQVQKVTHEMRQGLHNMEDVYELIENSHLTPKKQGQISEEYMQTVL
Outline: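 Cells expressing human TSHR (HEK293) are dispensed in HBSS/HEPES containing 70 uM RO 20-1724, compound is added, then TSH at EC80 (4 nM final). Antibody in lysis buffer follows, 30 minutes at room temperature before HTRF detection.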

[5] = target: D(1A) dopamine receptor (Homo sapiens) (UniProt P21728); assay: HTS Assay for Allosteric Agonists of the Human D1 Dopamine Receptor: Primary Screen for Agonists (AID 488981); further: 0% is about no effect
Outline: (§1)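 Tetracycline-induced HEK293 T-REx cells force-coupled to calcium signalling were incubated overnight at 30 C and dye-loaded at room temperature. Calcium flux over 180 s after compound addition flagged agonists; a further 180 s read after EC20 dopamine flagged potentiators.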

[6] = target: D(1A) dopamine receptor (Homo sapiens) (UniProt P21728); assay: HTS Assay for Allosteric Agonists of the Human D1 Dopamine Receptor: Primary Screen for Potentiators (AID 488982); further: potency means the concentration at half of the fitted maximal effect
Outline: as §1

[7] = target: D(1A) dopamine receptor (Homo sapiens) (UniProt P21728); assay: HTS Assay for Allosteric Agonists of the Human D1 Dopamine Receptor: Primary Screen for Antagonists (AID 488983);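 further: calcium flux response to an EC80 dopamine challenge measured with no-wash dye; on the % scale 0 is the no-effect control and ±100 the full control effect; nearly all actives have a fitted effect of over 65% in size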
Outline: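 Screening of inducible HEK293 T-REx D1 cells: compound first, EC80 dopamine 180 s later, each phase read kinetically for calcium over 180 s.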

[8] = Validation screen for small molecules that induce genotoxicity in human embryonic kidney (HEK293T) cells expressing luciferase-tagged ELG1 (AID 493106); further: 0% is about no effect
Outline: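 Reporter-gene quantitative HTS in HEK293T cells carrying luciferase-tagged ELG1, whose level climbs under genotoxic stress. Compound exposure lasts 16 hr at 37 °C before luciferase detection.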

[9] = target: Thyrotropin-releasing hormone receptor (Homo sapiens) (UniProt P34981); assay: qHTS for Small Molecule Agonists and Allosteric Enhancers of Human TRH Receptor: Validation Screen for Agonists (AID 493127;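 active means calcium activation more than 3 SD above the typical response in the agonist read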;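 further: intracellular calcium rise by fluo-8 fluorescence before TRH EC20 addition; 0% is about no effect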); conditions: TRH receptor agonist cell assay; at 2 µM; stronger effect = higher value
Thyrotropin-releasing hormone receptor (Homo sapiens), sequence (P34981 whole entry, looked up): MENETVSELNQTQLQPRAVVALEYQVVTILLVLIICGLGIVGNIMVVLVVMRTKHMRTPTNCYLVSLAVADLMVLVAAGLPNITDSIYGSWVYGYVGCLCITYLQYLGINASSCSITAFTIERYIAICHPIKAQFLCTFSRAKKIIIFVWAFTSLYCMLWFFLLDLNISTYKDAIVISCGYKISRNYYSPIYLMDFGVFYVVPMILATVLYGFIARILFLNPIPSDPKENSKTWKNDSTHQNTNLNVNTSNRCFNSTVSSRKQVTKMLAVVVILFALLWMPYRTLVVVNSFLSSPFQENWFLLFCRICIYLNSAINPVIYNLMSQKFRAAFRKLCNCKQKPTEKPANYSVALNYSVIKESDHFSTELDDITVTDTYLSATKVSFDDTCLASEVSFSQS
Outline: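 Gq-coupled calcium mobilization in TRHR cells after compound addition, monitored kinetically with fluo-8 dye on an FDSS reader.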

[10] = Nrf2 qHTS screen for inhibitors: Validation (AID 493153; active means well fitted inhibition curve with a large enough effect in the main read-out, with a control signal flat, not every such curve was filed as active; further: potency means the concentration at half of the fitted maximal effect); conditions: Potency: luciferase luminescence; viability change: measured here: cytotoxicity max response
Outline: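 Dose-response validation uses reporter A549 cells with firefly luciferase under an antioxidant response element. Compounds stay on cells 18-24 h at 37°C, and luminescence indicates Nrf2-driven transcription.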

[11] = qHTS for Inhibitors of Cell Surface uPA Generation: Validation Assay (AID 493164);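 further: RAW 264.7 macrophage cells exposed to compound for 18 h; 0% is about no effect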
Outline: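 RAW 264.7, 4000 cells/well, o/n plating; cpd 7-pt 1:5 dilution 2.45 nM–38.3 uM final; 18 h, 37 C/5% CO2; ATP-Lite, 5 s luminescence exposure.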

[12] = target: Peptidyl-prolyl cis-trans isomerase NIMA-interacting 1 (Homo sapiens) (UniProt Q13526); assay: qHTS Validation Assay to Find Inhibitors of Pin1 (AID 504536; active means well fitted inhibition curve with a large enough effect in the polarisation, with a control signal flat, not every such curve was filed as active; the % refers to the polarisation;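 further: 0% = full Pin1 enzyme wells and -100% = no-enzyme wells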)
Peptidyl-prolyl cis-trans isomerase NIMA-interacting 1 (Homo sapiens), sequence (Q13526 whole entry, looked up): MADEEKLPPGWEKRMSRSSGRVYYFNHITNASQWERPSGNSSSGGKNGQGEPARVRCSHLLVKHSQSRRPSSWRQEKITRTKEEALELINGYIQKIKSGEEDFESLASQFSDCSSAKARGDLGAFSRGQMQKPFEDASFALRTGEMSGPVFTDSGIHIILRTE
Outline: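 Fluorescence polarization competition: compounds (titration) displace HiFluor-488-labeled Pin1-1b peptide from Pin1 (0.3 uM final) in pH 7.5 HEPES buffer with DTT, 10 min at room temperature; %Activity normalized to no-enzyme wells, curves fitted.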

[13] = target: Phosphoglycerate kinase, glycosomal (Trypanosoma brucei brucei) (UniProt P07378); assay: qHTS Validation Assay to Find Inhibitors of Phosphoglycerate Kinase (AID 504547);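 further: control wells lack PGK and mark full inhibition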
Phosphoglycerate kinase, glycosomal (Trypanosoma brucei brucei), sequence (P07378 whole entry, looked up): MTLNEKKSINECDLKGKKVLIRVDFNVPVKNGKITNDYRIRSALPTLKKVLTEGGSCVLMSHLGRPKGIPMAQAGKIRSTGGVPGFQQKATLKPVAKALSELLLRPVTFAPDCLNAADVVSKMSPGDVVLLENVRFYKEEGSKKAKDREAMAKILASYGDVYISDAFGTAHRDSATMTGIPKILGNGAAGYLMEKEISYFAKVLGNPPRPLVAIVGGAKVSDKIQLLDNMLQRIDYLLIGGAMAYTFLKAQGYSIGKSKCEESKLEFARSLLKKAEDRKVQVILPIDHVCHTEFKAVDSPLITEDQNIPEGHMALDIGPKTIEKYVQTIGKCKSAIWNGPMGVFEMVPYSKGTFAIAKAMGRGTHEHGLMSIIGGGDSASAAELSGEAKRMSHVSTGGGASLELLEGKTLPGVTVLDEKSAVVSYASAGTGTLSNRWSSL
Outline: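 Substrate/PGK mix plus compound; reaction started with GAPDH (100nM final) to form 1,3-BPG; 60 min RT; Kinase-Glo Plus 10 min; luminescence. TEA 100mM pH 7.6, MgCl2 5mM, Tween-20 0.01%.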

[14] = target: phosphoglycerate mutase (Leishmania major) (UniProt Q4Q090); assay: qHTS Validation Assay to Find Inhibitors of Phosphoglycerate Mutase (AID 504548);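 further: end-point luminescence from Kinase-GloPlus after the PGAM reaction; series mostly up to about 58 µM; on the % scale 0 is the no-effect control and ±100 the full control effect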
Outline: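 Inhibition of L. major PGAM was assessed by Kinase-GloPlus luminescence following a 45-minute room-temperature reaction with enzyme at 1.25nM final.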

[15] = Inducers of the Endoplasmic Reticulum Stress Response (ERSR) in human glioma: Validation (AID 504836); further: 0% is about no effect
Outline: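 Stably transfected U87-MG human glioma cells carrying a GRP78-based luminescent sensor were seeded at 1000 cells/well, pin-dosed with compounds and incubated 16 h. Luciferase reagent was then added, and end-point luminescence was read after 10 min at room temperature.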

[16] = target: Ubiquitin carboxyl-terminal hydrolase 1 (Homo sapiens) (UniProt O94782); assay: Inhibitors of USP1/UAF1: Pilot qHTS (AID 504865); further: nearly all actives have a fitted effect of over 35% in size; further: potency means the concentration at half of the fitted maximal effect
Outline: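 Kinetic fluorescence assay: 1nM USP1/UAF1, 15 min compound preincubation, then 150nM Ub-Rho; 480/540 nm.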

[17] = target: Chromobox protein homolog 1 (Homo sapiens) (UniProt P83916); assay: qHTS Validation Assay for Inhibitors of HP1-beta Chromodomain Interactions with Methylated Histone Tails (AID 488953); further: nearly all actives have a fitted effect of over 50% in size; further: potency means the concentration at half of the fitted maximal effect
Chromobox protein homolog 1 (Homo sapiens), sequence (P83916 whole entry, looked up): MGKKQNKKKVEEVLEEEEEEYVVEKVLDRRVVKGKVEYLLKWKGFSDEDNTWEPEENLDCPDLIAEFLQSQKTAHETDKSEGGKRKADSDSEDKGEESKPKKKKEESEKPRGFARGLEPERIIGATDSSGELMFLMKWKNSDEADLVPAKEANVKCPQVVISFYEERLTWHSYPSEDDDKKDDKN
Outline: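 Measured as loss of AlphaScreen luminescence from streptavidin donor and nickel acceptor beads (10 ug/mL final) bridging HP1-beta and biotin-H3(1-18)K9me3, each 50 nM. Compounds met the preassembled complex for 30 min at RT.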

[18] = target: ATPase family AAA domain-containing protein 5 (Homo sapiens) (UniProt Q96QE3); assay: Validation screen for small molecules that inhibit ELG1-dependent DNA repair in human embryonic kidney (HEK293T) cells expressing luciferase-tagged ELG1 (AID 493107); further: nearly all actives have a fitted effect of over 70% in size; further: potency means the concentration at half of the fitted maximal effect
ATPase family AAA domain-containing protein 5 (Homo sapiens), sequence (Q96QE3 whole entry, looked up, the tested form may be a part): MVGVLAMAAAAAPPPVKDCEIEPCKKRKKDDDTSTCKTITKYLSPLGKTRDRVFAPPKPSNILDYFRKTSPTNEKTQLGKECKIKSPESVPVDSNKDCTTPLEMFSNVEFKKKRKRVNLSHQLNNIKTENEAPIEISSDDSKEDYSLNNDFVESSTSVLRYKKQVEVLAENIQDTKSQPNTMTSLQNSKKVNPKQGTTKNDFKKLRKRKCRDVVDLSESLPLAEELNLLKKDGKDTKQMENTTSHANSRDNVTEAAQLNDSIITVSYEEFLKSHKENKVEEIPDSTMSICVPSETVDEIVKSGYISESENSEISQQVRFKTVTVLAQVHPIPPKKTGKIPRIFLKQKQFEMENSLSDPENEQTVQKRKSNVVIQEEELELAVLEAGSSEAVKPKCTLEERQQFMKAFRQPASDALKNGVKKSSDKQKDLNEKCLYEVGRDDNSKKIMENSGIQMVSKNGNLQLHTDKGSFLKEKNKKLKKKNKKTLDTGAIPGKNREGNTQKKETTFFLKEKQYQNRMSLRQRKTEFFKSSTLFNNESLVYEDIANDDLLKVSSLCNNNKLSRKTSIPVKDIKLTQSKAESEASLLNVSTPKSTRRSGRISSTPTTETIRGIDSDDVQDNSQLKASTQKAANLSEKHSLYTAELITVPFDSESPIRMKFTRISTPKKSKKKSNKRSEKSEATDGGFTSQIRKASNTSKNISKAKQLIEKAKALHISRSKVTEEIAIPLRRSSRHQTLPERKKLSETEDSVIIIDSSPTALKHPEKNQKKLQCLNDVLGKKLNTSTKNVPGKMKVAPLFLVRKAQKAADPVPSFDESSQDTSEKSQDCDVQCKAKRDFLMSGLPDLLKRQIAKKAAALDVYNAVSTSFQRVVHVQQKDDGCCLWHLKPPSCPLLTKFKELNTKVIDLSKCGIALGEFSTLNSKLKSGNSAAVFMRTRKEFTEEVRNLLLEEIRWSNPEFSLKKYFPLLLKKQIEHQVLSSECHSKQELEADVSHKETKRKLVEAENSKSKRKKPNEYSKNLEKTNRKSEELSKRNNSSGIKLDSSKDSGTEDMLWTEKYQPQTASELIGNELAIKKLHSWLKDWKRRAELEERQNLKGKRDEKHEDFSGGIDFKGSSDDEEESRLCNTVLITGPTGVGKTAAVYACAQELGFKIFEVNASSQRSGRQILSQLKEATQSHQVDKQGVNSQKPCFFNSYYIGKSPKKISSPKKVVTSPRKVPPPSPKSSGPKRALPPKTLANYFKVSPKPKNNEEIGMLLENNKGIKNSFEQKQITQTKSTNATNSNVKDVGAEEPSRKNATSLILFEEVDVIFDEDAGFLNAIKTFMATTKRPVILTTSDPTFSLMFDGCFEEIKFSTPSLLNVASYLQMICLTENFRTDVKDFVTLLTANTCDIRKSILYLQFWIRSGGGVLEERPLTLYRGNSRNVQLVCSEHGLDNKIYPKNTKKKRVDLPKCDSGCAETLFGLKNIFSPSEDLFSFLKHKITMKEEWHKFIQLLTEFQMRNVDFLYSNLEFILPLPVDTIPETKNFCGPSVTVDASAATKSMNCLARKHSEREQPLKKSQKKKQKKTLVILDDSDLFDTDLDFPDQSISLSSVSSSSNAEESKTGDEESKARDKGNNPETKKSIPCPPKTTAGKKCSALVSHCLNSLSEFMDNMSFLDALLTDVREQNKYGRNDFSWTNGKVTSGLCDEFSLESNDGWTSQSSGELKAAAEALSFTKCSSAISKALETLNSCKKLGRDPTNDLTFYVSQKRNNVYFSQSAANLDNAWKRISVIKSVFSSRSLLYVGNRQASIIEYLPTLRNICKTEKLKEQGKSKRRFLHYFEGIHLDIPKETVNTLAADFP
Outline: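 Quantitative HTS in HEK293T cells carrying luciferase-tagged ELG1, stimulated with 5-fluorouridine alongside compound for 16 hr. Loss of luciferase signal marks inhibition of ELG1 response.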

[19] = target: ATP-dependent 6-phosphofructokinase (Trypanosoma brucei brucei) (UniProt O15648); assay: qHTS Assay to Find Inhibitors of T. brucei phosphofructokinase: hit validation (AID 492961);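 further: luminescence reports ADP formed as PFK phosphorylates fructose-6-phosphate with ATP; series mostly up to about 51 µM; on the % scale 0 is the no-effect control and ±100 the full control effect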
Outline: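 Reaction: 0.1 M triethanolamine pH 8.0, 5 mM MgCl2, F6P 0.5 mM, ATP 0.1 mM, PFK 1.25 nM, 45 min RT. Read-out: ADP-Glo luminescence. Analysis: concentration-response fits, classed by r2 and efficacy.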

[20] = target: DNA dC->dU-editing enzyme APOBEC-3G (Homo sapiens) (UniProt Q9HC16); assay: qHTS for inhibitors of Vif-A3G interactions: Validation (AID 588379); further: 0% is about no effect
DNA dC->dU-editing enzyme APOBEC-3G (Homo sapiens), sequence (Q9HC16 whole entry, looked up): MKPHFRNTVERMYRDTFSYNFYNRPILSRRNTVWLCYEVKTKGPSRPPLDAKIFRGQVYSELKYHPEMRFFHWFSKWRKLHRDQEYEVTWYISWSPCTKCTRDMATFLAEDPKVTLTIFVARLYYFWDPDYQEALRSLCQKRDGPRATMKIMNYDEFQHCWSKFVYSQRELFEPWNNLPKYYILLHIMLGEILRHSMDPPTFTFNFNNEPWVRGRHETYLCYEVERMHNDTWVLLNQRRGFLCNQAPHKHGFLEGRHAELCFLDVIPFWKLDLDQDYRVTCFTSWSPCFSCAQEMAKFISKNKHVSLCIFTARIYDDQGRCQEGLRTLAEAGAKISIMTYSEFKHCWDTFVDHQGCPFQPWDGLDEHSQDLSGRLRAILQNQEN
Outline: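 HeLa cells stably expressing Vif and A3G-eYFP, 700 cells/well, incubated overnight at 37 deg C, then exposed to compound overnight at 37 deg C. Inhibition of Vif-mediated degradation read as increased yellow fluorescence (Ex 488/Em 500-530) by laser-scanning cytometry.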

O=C1NCN(c2ccccc2)C12CCN(CC1COc3ccccc3O1)CC2 (stereo not given)
inactive: Potency [1] | outcome [2] | outcome [3] | outcome [4] | Potency [5] | Potency [6] | Potency [7] | Potency [8] | activation [9] 0.562% | Potency [10] | outcome [11] | Potency [12] | Potency [13] | outcome [14] | outcome [15] | Potency [16]
1.49%: viability change [10]

CC(COc1ccccc1)N(CCCl)Cc1ccccc1 (stereo not given)
active: Potency [17] 9.5 nM
inactive: Potency [1] | outcome [15] | Potency [16]

CCC1(C2=NCCN2)Cc2ccccc2O1 (stereo not given)
1.87%: viability change [10]
active: Potency [6] 2.31 µM
inactive: Potency [1] | Potency [17] | outcome [2] | outcome [3] | outcome [4] | Potency [5] | Potency [7] | Potency [8] | activation [9] 0.812% | Potency [10] | outcome [11] | Potency [12] | Potency [13] | outcome [14] | outcome [15] | Potency [16]

COc1ccc(Cc2nccc3cc(OC)c(OC)cc23)cc1OC
inactive and 50.1 µM (active): Potency [16]
-7.85%: viability change [10]
active: Potency [17] 6 nM | Potency [10] 7.31 µM
inactive: Potency [1] | outcome [3] | outcome [4] | activation [9] -0.312% | outcome [15]

Cc1cccc(C)c1NC(=O)CN1CCCC1=O
-4.1%: viability change [10]
inactive: Potency [1] | Potency [17] | outcome [2] | Potency [5] | Potency [6] | Potency [7] | Potency [8] | Potency [18] | Potency [10] | outcome [11] | Potency [13] | outcome [14] | outcome [15] | Potency [16]

COc1ccccc1N1CCNCC1
10.4%: viability change [10]
inactive: Potency [1] | Potency [17] | outcome [2] | outcome [3] | outcome [4] | Potency [5] | Potency [6] | outcome [19] | Potency [8] | Potency [18] | activation [9] -7.69% | Potency [10] | outcome [11] | Potency [12] | Potency [13] | outcome [14] | outcome [15] | Potency [16]

NCC(CC(=O)O)c1ccc(Cl)cc1 (stereo not given)
inactive: Potency [1] | Potency [17] | outcome [2] | outcome [3] | outcome [4] | Potency [5] | Potency [7] | Potency [8] | activation [9] 0.125% | outcome [11] | Potency [12] | Potency [13] | outcome [14] | outcome [15] | Potency [16]
12.6%: viability change [10]
active: Potency [10] 9.2 µM

CCCC(C)(COC(N)=O)COC(=O)NC(C)C (stereo not given)
5.42%: viability change [10]
inactive: Potency [1] | outcome [2] | outcome [3] | outcome [4] | Potency [5] | Potency [6] | Potency [7] | Potency [8] | Potency [18] | activation [9] -0.188% | Potency [10] | outcome [11] | Potency [12] | Potency [13] | outcome [14] | outcome [15] | Potency [16]
active: Potency [17] 6 nM

Fc1ccc(C(OCCN2CCN(CCCc3ccccc3)CC2)c2ccc(F)cc2)cc1
active: Potency [1] 15.8 µM | Potency [17] 39800 nM | Potency [18] 23.1 µM
inactive: outcome [2] | outcome [3] | outcome [4] | Potency [5] | Potency [6] | Potency [7] | Potency [8] | activation [9] -5.62% | outcome [11] | Potency [12] | Potency [13] | outcome [14] | outcome [15] | outcome [20]

c1ccc(C2CC2)c(OCC2=NCCN2)c1
5.58%: viability change [10]
inactive: Potency [1] | outcome [2] | outcome [3] | outcome [4] | Potency [5] | Potency [6] | Potency [7] | Potency [8] | Potency [18] | activation [9] 0.562% | Potency [10] | outcome [11] | Potency [12] | Potency [13] | outcome [14] | outcome [15] | Potency [16] | outcome [20]

CCCN1CCC[C@@H]2Cc3nc(N)ncc3C[C@H]21
1.56%: viability change [10]
inactive: Potency [1] | Potency [17] | outcome [2] | outcome [3] | outcome [4] | Potency [5] | Potency [6] | Potency [7] | Potency [8] | Potency [18] | activation [9] 0.562% | Potency [10] | outcome [11] | Potency [12] | Potency [13] | outcome [14] | outcome [15] | Potency [16]

O=c1[nH]c2ccccc2n1C1CCN(CCCC(c2ccc(F)cc2)c2ccc(F)cc2)CC1
inactive: outcome [2] | outcome [3] | outcome [4] | Potency [5] | Potency [6] | Potency [8] | outcome [11] | Potency [12] | Potency [13] | outcome [14] | outcome [15] | outcome [20]
active: Potency [1] 22.4 µM | Potency [17] 35500 nM | Potency [18] 11.6 µM

CCCN1CCC[C@@H]2Cc3[nH]ncc3C[C@H]21
1.53% and 0.366%: viability change [10]
inactive: Potency [1] | Potency [17] | outcome [2] | Potency [5] | Potency [6] | Potency [7] | Potency [8] | Potency [18] | Potency [10] | outcome [11] | Potency [12] | Potency [13] | outcome [14] | outcome [15] | Potency [16] | outcome [20]
